Test results as given in PubChem BioAssay (NCATS).
Several values for one entry are separate records, joined by “and”; a condition that tells them apart may be missing. Identical values can stand only once. Inconclusive results are not listed. Activity calls are given as the source filed them. The call rests on the fitted dose curve; in most records, active means well fitted curve in the direction sought with a large enough effect; inconclusive means small, poorly fitted or top-dose-only effect, or another doubt; inactive means no such curve, though single readings can be large; an effect the other way counts as inactive or inconclusive.

Tests used:
[1] = qHTS Assay for Identifying Gametocytocidal Compounds (AID 743244); further: potency means the concentration at half of the fitted maximal effect;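 on max response: actives lower the fluorescent signal which means gametocytes are killed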; conditions: P. falciparum 3D7 stage III-V gametocytes, alamarBlue, 72 h; max response: active compounds read low
How it was run: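 A resazurin-based viability read-out was applied to mature P. falciparum gametocytes: 72 h compound treatment, then 24 h dye incubation, with falling fluorescence signalling gametocytocidal effect.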

[2] = qHTS assay for cell viability of the p53RE-bla HCT-116 cell line (AID 743292); conditions: p53RE-bla HCT-116 viability, ATP luminescence, 16 h; series mostly up to 95 µM; further: nearly all actives have a fitted effect of over 55% in size
How it was run: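 After plating at 4,000 cells per well and a 5 h rest at 37 C, HCT-116 cells carrying p53RE-bla received test chemicals in DMSO. Sixteen hours later at 37 C, CellTiter-Glo was added and luminescence recorded following 30 min at room temperature.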

[3] = qHTS assay to identify small molecule inhibitors of chordoma cells - UCH-1 (AID 1259355); conditions: UCH-1 chordoma viability, CellTiter-Glo, 48 h, combination; series mostly up to 46.1 µM; further: nearly all actives have a fitted effect of over 55% in size
How it was run: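 Seed 800 cells per well; incubate overnight at 37 C, 5% CO2. Add test compounds (15 concentrations), then the auranofin–topoisomerase-agent combination. Incubate 48hr, add CellTiter-Glo, wait 30min, read luminescence.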

[4] = qHTS assay to identify small molecule inhibitors of chordoma cells - UCH-2 (AID 1259356); conditions: UCH-2 chordoma viability, CellTiter-Glo ATP luminescence, 48 h; series mostly up to 46.1 µM
[5] = P-glycoprotein substrates identified in KB-8-5-11 adenocarcinoma cell line, qHTS therapeutic library screen (AID 1346987); conditions: KB-8-5-11 (P-gp overexpressing) viability, CellTiter-Glo, 72 h; series mostly up to 44.5 µM; further: nearly all actives have a fitted effect of over 65% in size
How it was run: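 KB-8-5-11, a colchicine-selected P-gp-overexpressing KB-3-1 subline, was grown without colchicine for the assay. Cells were seeded at 500 cells/well, dosed in concentration-response and incubated 72 h at 37 degree C, 5% CO2. Viability was read by CellTiter-Glo luminescence.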
On the % scale 0 is the no-effect control and ±100 the full control effect.

CC(C)(C)c1cc(O)ccc1O
active: Potency [1] 31.6 µM and 3.55 µM
inactive: Potency [2] | Potency [3] | Potency [4] | Potency [5]

CCC1(c2ccccc2)C(=O)NC(=O)N(C(=O)c2ccccc2)C1=O (configuration not stated)
inactive: max response [1] -4.65% | Potency [3] | Potency [4] | Potency [5]

C=CCN=C=S
inactive: max response [1] -13.2% | Potency [2] | Potency [3] | Potency [4] | Potency [5]

S=C(S)N1CCNCC1
inactive: max response [1] -5.89% | Potency [3] | Potency [4] | Potency [5]

CCON=O
inactive: max response [1] -5.54% | Potency [3] | Potency [4] | Potency [5]
